Laboratory results published in PubChem BioAssay AID1159580 (chemical genetic matrix, 2015).
In all, about 5,500 compounds went through this assay and about 2,000 (36%) were called active. Roughly 18% stayed inconclusive and do not appear here. Cut-off read from the data, not from the text of the source: active = normalized growth mostly below about 0.91 (no sharp cut-off); inconclusive = no clear call, values can overlap the other calls; inactive = mostly above about 0.92. This is one part of the list.

Test: chemical genetic growth profiling, strain panel (AID 1159580);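 note: tested at 20 µM; growth read once vehicle control cultures reached saturation at 30 °C; 1 = growth at the plate median or of vehicle wells; lower values mean less growth of the strain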
Settings: S. cerevisiae deletion strains, growth OD

Measured: normalized growth

CN(C)C(=O)Oc1cc(OC(=O)N(C)C)cc(C(O)CNC(C)(C)C)c1 (stereo not given)
inactive: locus YAL021C, strain ccr4, active compounds read low 1.02 | locus YAL026C, strain drs2, active compounds read low 1.03 | locus YAL030W, strain snc1, active compounds read low 1.02 | locus YBL061C, strain skt5, active compounds read low 1.02 | locus YBR009C, strain hhf1, active compounds read low 1.04 | locus YBR023C, strain chs3, active compounds read low 1.02 | locus YBR171W, strain sec66, active compounds read low 1.03 | locus YBR231C, strain swc5, active compounds read low 1.03 | locus YBR279W, strain paf1, active compounds read low 1.02 | locus YCL011C, strain gbp2, active compounds read low 1.03 | locus YCL016C, strain dcc1, active compounds read low 1.03 | locus YCL061C, strain MRC1, active compounds read low 1.03 | locus YCL069W, strain vba3, active compounds read low 1.03 | locus YCR088W, strain abp1, active compounds read low 1.03 | locus YDL005C, strain med2, active compounds read low 1.03 | locus YDL040C, strain nat1, active compounds read low 1.04 | locus YDR001C, strain nth1, active compounds read low 1.03 | locus YDR069C, strain doa4, active compounds read low 1.03 | locus YDR137W, strain rgp1, active compounds read low 1.04 | locus YDR159W, strain sac3, active compounds read low 1.05 | locus YDR195W, strain ref2 1.02 | locus YDR297W, strain sur2, active compounds read low 1.02 | locus YDR334W, strain swr1, active compounds read low 1.04 | locus YDR335W, strain msn5, active compounds read low 1.03 | locus YDR392W, strain spt3, active compounds read low 0.947 | locus YEL003W, strain gim4, active compounds read low 1.02 | locus YEL037C, strain rad23, active compounds read low 1.03 | locus YEL061C, strain CIN8 (second series), active compounds read low 1.03 | locus YER015W, strain faa2, active compounds read low 1.03 | locus YER016W, strain bim1, active compounds read low 1.04 | locus YER111C, strain swi4, active compounds read low 1.03 | locus YER155C, strain BEM2 (second series), active compounds read low 1.03 | locus YFR010W, strain ubp6, active compounds read low 1.03 | locus YGL167C, strain pmr1, active compounds read low 1.03 | locus YGL173C, strain kem1, active compounds read low 1.04 | locus YGL227W, strain vid30, active compounds read low 1.04 | locus YGL240W, strain doc1, active compounds read low 1.03 | locus YGL253W, strain hxk2, active compounds read low 1.03 | locus YHR013C, strain ard1, active compounds read low 1.02 | locus YHR027C, strain rpn1, active compounds read low 1.04 | locus YHR030C, strain SLT2, active compounds read low 0.977 | locus YHR079C, strain IRE1, active compounds read low 0.991 | locus YHR142W, strain chs7, active compounds read low 1.02 | locus YJL092W, strain hpr5, active compounds read low 1.02 | locus YJL095W, strain BCK1 (second series), active compounds read low 1.03 | locus YJL095W, strain BCK1, active compounds read low 1.01 | locus YJL115W, strain asf1, active compounds read low 1.03 | locus YJL129C, strain trk1, active compounds read low 1.04 | locus YJL154C, strain vps35, active compounds read low 1.03 | locus YJL164C, strain tpk1, active compounds read low 1.01 | locus YJL166W, strain qcr8, active compounds read low 1.02 | locus YJL187C, strain SWE1, active compounds read low 1.02 | locus YJR066W, strain TOR1, active compounds read low 0.921 | locus YKL160W, strain elf1, active compounds read low 1.01 | locus YKR026C, strain gcn3, active compounds read low 1.03 | locus YKR091W, strain srl3, active compounds read low 1.03 | locus YLL001W, strain dnm1, active compounds read low 1.04 | locus YLL026W, active compounds read low 1.02 | locus YLL041C, strain sdh2, active compounds read low 1.03 | locus YLR027C, strain aat2, active compounds read low 1.03 | locus YLR113W, strain HOG1, active compounds read low 1.01 | locus YLR221C, strain rsa3, active compounds read low 1.02 | locus YLR258W, strain gsy2, active compounds read low 1.03 | locus YLR262C, strain YPT6 (second series), active compounds read low 1.03 | locus YLR320W, strain mms22, active compounds read low 1.04 | locus YLR342W, strain FKS1, active compounds read low 1.03 | locus YLR357W, strain rsc2, active compounds read low 1.02 | locus YLR370C, strain arc18, active compounds read low 1.03 | locus YLR384C, strain iki3, active compounds read low 1.02 | locus YML120C, strain ndi1, active compounds read low 1 | locus YMR058W, strain fet3, active compounds read low 1.03 | locus YMR125W, strain sto1, active compounds read low 1.04 | locus YMR129W, active compounds read low 1.02 | locus YMR205C, strain PFK2, active compounds read low 1.05 | locus YMR231W, strain pep5, active compounds read low 1.03 | locus YNL071W, strain lat1, active compounds read low 1.03 | locus YNL183C, strain NPR1, active compounds read low 0.934 | locus YNL209W, strain ssb2, active compounds read low 1.02 | locus YNL248C, strain rpa49, active compounds read low 1 | locus YNL322C, strain KRE1 (second series), active compounds read low 1.03 | locus YNR049C, strain mso1, active compounds read low 1.03 | locus YOR001W, strain rrp6, active compounds read low 0.999 | locus YOR070C, strain gyp1, active compounds read low 1.02 | locus YOR080W, strain dia2, active compounds read low 1.03 | locus YOR083W, strain WHI5, active compounds read low 1.01 | locus YOR106W, strain vam3, active compounds read low 1.03 | locus YOR231W, strain MKK1, active compounds read low 1.03 | locus YOR265W, strain rbl2, active compounds read low 1.03 | locus YOR270C, strain vph1, active compounds read low 1.06 | locus YOR290C, strain snf2, active compounds read low 0.989 | locus YPL051W, strain arl3, active compounds read low 1.01 | locus YPL078C, strain atp4, active compounds read low 1.02 | locus YPL106C, strain sse1, active compounds read low 1.05 | locus YPL240C, strain hsp82, active compounds read low 1.03 | locus YPL256C, strain CLN2, active compounds read low 0.984
